Reference: the supplement of paper PMC6555819

Columns and labels:
Assay in all cases: PBM binding z-score (relative to random genomic background probes); higher = stronger binding; sequences stand for … in GC…GCGATTGACAGCGTAGAATGAAGG
[1] = system: PPARg:RXRa DBDmut IVT, anti-RXR (DBD mutation: RXRa K156A/R161A, NR concentration 270 nM, RXRa partner concentration 90 nM)
How it was run: (§1)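 On custom Agilent 4×180K arrays, double-stranded probes with 34-nt variable regions carried direct-repeat seeds, single-nucleotide variants, half-site ablations or random human genomic background. Ligand-free nuclear receptor dimers were applied for 1 h, and binding was read with antibodies against each partner (one per run). Binding z-scores come from regression-normalized fluorescence, with the random background probes as reference.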

[2] = system: PPARg:RXRa IVT, anti-PPARg (NR concentration 270 nM, RXRa partner concentration 90 nM)
How it was run: as §1

[3] = system: PPARg DBDmut:RXRa IVT, anti-PPARg (DBD mutation: PPARg1 K132A/R137A, NR concentration 270 nM, RXRa partner concentration 90 nM)
How it was run: as §1

[4] = system: PPARg DBDmut IVT, anti-PPARg (DBD mutation: PPARg1 K132A/R137A, NR concentration 270 nM)
How it was run: as §1

[5] = system: PPARg homodimer (NR concentration 180 nM)
How it was run: as §1

[6] = system: PXR:RXRa (NR concentration 270 nM, RXRa partner concentration 90 nM)
How it was run: as §1

[7] = system: PXR homodimer (NR concentration 270 nM)
How it was run: as §1

[8] = system: RARa:RXR (NR concentration 270 nM, RXRa partner concentration 90 nM)
How it was run: as §1

[9] = system: RARa homodimer (NR concentration 270 nM)
How it was run: as §1

[10] = system: RARb:RXRa (NR concentration 270 nM, RXRa partner concentration 90 nM)
How it was run: as §1

[11] = system: RARb homodimer (NR concentration 270 nM)
How it was run: as §1

[12] = system: RARg:RXRa (NR concentration 270 nM, RXRa partner concentration 90 nM)
How it was run: as §1

[13] = system: RARg homodimer (NR concentration 270 nM)
How it was run: as §1

[14] = system: RXRa DBDmut IVT, anti-RXR (DBD mutation: RXRa K156A/R161A, NR concentration 90 nM)
How it was run: as §1

[15] = system: RXRa homodimer (NR concentration 180 nM)
How it was run: as §1

[16] = system: THRa:RXRa (NR concentration 90 nM, RXRa partner concentration 90 nM)
How it was run: as §1

[17] = system: THRa homodimer (NR concentration 90 nM)
How it was run: as §1

[18] = system: VDR homodimer (NR concentration 270 nM)
How it was run: as §1

| Sequence | PBM binding z-score [1] | PBM binding z-score [2] | PBM binding z-score [3] | PBM binding z-score [4] | PBM binding z-score [5] | PBM binding z-score [6] | PBM binding z-score [7] | PBM binding z-score [8] | PBM binding z-score [9] | PBM binding z-score [10] | PBM binding z-score [11] | PBM binding z-score [12] | PBM binding z-score [13] | PBM binding z-score [14] | PBM binding z-score [15] | PBM binding z-score [16] | PBM binding z-score [17] | PBM binding z-score [18] |
| --- | --- | --- | --- | --- | --- | --- | --- | --- | --- | --- | --- | --- | --- | --- | --- | --- | --- | --- |
| CGTCCAAGGTCATAGGAGGTCAGTGTAGACAGAT | 3.65 | 4.6 | 0.558 | 0.275 | 4.52 | 6.7 | 3.78 | 6.16 | 1.57 | 5.32 | 5.63 | 6.73 | 7.24 | 3.82 | 6.53 | 5.46 | 3.59 | 4.71 |
| AGAACGAGGGCAAAGAGTTGATAGCACGGGTGGC | 3.36 | 2.41 | 0.499 | -0.21 | 0.413 | 1.77 | 4.76 | 0.09 | -0.299 | 2.11 | 1.12 | 1.3 | 1.69 | 2.57 | 1.14 | 0.917 | -0.224 | 3.05 |
| ACAGACAGGTGATGAAGGTCACTCAGGCTATCAT | 0.771 | 1.97 | 0.688 | 0.177 | 2.08 | 2.81 | 2.02 | 2.83 | 0.664 | 3.03 | 3.75 | 3.15 | 2.94 | 0.355 | 2.67 | 2.81 | 0.677 | 1.51 |
| CGAACTACGTCAAGGACAGTGAATCTCCGCACGC | -0.146 | -0.464 | -0.384 | -0.387 | -0.76 | -0.445 | 0.128 | -0.00341 | -0.551 | 0.27 | 0.242 | -0.205 | 0.151 | 0.114 | 0.0152 | 1.67 | 1.13 | 0.0374 |
| TAATATAGGTAAAGGTGAAAGTCGAACGATATGA | 6.04 | 6.44 | 2.33 | 2.3 | 2.1 | 1.02 | 0.701 | 1.8 | 1.92 | 2.03 | 1.71 | 1.62 | 1.66 | -0.417 | 2.32 | 1.45 | 0.232 | 0.489 |
| ACTCGGAGGACAAAGGTCAGAGCCACGCCAGTGA | 0.449 | 3.88 | 0.243 | 0.0578 | 3.83 | 4.03 | 0.202 | 5.5 | 1.68 | 4.73 | 4.56 | 6.18 | 5.6 | 1.27 | 6.11 | 3.55 | 0.686 | 1.13 |
| GCGACTGGGACATCAGCAGGTTACCATAACTTAA | 1.95 | 1.18 | -0.236 | -1.24 | -0.146 | -0.226 | -0.651 | -0.109 | -0.694 | 0.0627 | 0.428 | -0.00527 | 0.0107 | -0.5 | 0.176 | 0.674 | 0.0254 | -0.459 |
| CCGACTGGGGCAGAAGGGTTACCATACCATCCGG | 1.09 | 1.56 | -0.531 | -1.22 | 0.108 | -0.0806 | -0.804 | 0.392 | -0.582 | 0.984 | 1.08 | 0.666 | 0.787 | -1.36 | 0.641 | 0.0428 | -0.605 | -0.332 |
| GATGCAGGGTCAAGGCCAGAGTACGCGTATTGAT | 1.47 | 3.42 | -0.201 | -0.81 | 1.2 | 3.59 | 0.224 | 3.86 | 0.306 | 4.54 | 3.44 | 5.2 | 4.79 | 1.98 | 5.72 | 3.46 | 0.878 | 1.78 |
| GATACAGGGTCAAGGCTAGAGTACGCGTATTGAT | 3.54 | 3.94 | 1.02 | 0.742 | 1.69 | 3.72 | 0.503 | 4.37 | 0.567 | 4.43 | 3.75 | 5.53 | 5.01 | 2.4 | 5.93 | 3.52 | 1.23 | 2.36 |
| CAAACTAGGTCAAGAGGTCAAAATCCGCTTCCCG | 7.82 | 8.13 | 1.85 | 1.15 | 4.78 | 5.89 | 1.57 | 7.65 | 1.73 | 5.35 | 5.66 | 7.74 | 7.02 | 2.42 | 7.25 | 4.55 | 2.33 | 3.18 |
| TTACCAAGGTGAGCTGAGGTCGTTAATCCAACTC | 1.09 | 1.7 | -0.772 | -1.04 | -0.219 | 4.5 | 0.182 | 1.51 | -0.951 | 1.59 | 1.49 | 0.963 | 0.731 | -0.172 | 1.12 | 4.42 | 1.8 | 1.33 |
| CCTATTAGCTGACCATAAGGGCAACCGAAGCTCG | 0.163 | 0.429 | -0.689 | 0.266 | 1.42 | 0.183 | 0.353 | 0.375 | 0.765 | 1.18 | 1.61 | 0.474 | 0.729 | 0.637 | 0.376 | 1.38 | 1.18 | 0.435 |
| CCTTACGGGTCGCGAGGTTATAGCACGACGAGCG | 0.357 | 1.14 | -0.25 | -0.857 | 1.41 | 2.63 | -0.189 | 3.62 | -0.132 | 2.23 | 1.57 | 3.39 | 2.09 | 0.0933 | 4 | 2.25 | 0.349 | 0.904 |
| CGTCCAAGGTCATAGGAGGACAGTGAAGACAGAT | 2.87 | 3.57 | 0.568 | 0.524 | 3.01 | 5.67 | 1.55 | 4.89 | 1.62 | 4.98 | 4.12 | 5.65 | 6.13 | 3.71 | 5.55 | 4.99 | 2.83 | 3.3 |
